Laboratory results from PubChem BioAssay AID485344 (National Center for Advancing Translational Sciences (NCATS), 2010).
Out of some 340,000 compounds screened, about 6,900 (2%) were called active. Rule as the data show it: active = inhibition above about 30%; inactive = below that, where a call was filed. Shown is part of a subset that was picked to be rich in actives.

Biological target: D(2) dopamine receptor (Homo sapiens) (UniProt P14416)
Assay: HTS Assay for Allosteric Antagonists of the Human D2 Dopamine Receptor: Primary Screen for Antagonists; also: 0% is about no effect
Details: HEK293 TREx D2 cells, calcium flux, dopamine EC80; at 10 µM; active compounds read high
Outline: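 Overnight-induced (tetracycline, 30 C) HEK293 T-REx cells carrying force-coupled D2 receive a no-wash calcium dye, then compound, then EC80 dopamine at 180 s; signals are read kinetically throughout.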

Chain of D(2) dopamine receptor (Homo sapiens) (P14416 whole entry, looked up): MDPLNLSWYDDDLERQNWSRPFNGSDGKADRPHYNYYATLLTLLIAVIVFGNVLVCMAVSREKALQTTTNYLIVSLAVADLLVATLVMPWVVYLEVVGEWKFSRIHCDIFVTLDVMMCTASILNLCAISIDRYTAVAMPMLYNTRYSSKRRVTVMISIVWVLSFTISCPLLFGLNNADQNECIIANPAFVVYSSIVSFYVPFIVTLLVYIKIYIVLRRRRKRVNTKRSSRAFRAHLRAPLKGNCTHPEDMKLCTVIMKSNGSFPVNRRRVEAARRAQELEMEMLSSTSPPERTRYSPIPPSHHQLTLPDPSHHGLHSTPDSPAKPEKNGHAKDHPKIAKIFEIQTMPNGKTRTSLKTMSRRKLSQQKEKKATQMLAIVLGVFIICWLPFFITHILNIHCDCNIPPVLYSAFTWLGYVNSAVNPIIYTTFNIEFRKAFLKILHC

inhibition, active:
Cc1c(NC(=S)NC(=O)CCc2ccccc2)c(=O)n(-c2ccccc2)n1C 40.2%
NS(=O)(=O)c1ccc(CNC(=O)c2cccc(S(=O)(=O)N3CCc4ccccc43)c2)cc1 41%
O=C(CC1(O)C(=O)N(CN2CCOCC2)c2ccccc21)c1ccccc1 (configuration not stated) 30.3%
C/C(=N\N(C)C)c1ccc(OCCOc2ccc([N+](=O)[O-])cc2)cc1 33.5%
COc1ccc(Cn2c(=S)[nH]c3cc(C(=O)NCCCN4CCOCC4)ccc3c2=O)cc1 35.6%
O=C(c1ccco1)N1CCN(CCOc2ccccc2)CC1 61.7%
N#Cc1ccc(C(c2ccc(C#N)cc2)n2cncn2)cc1 48.6%
O=C(NCCCN1CCN(c2ccccc2F)CC1)C1CCC(=O)N1C1CCCCC1 (configuration not stated) 55.7%
CN1CCN(CCCCOc2ccccc2-c2ccccc2)CC1 69.9%
O=C(c1ccco1)N1CCN(Cc2cccc(C(F)(F)F)c2)CC1 77.1%
N/C(=N\OC(=O)c1ccc2c(c1)OCO2)c1ccc(Br)cc1 46.1%

inhibition, inactive:
Fc1ccc(N2CCN(Cc3cnc(Oc4ccc(Br)cc4)s3)CC2)cc1 14.3%
CCC(C(=O)OCCN(CC)CC)c1ccccc1 (configuration not stated) 6.37%
COc1ccccc1NC(=O)CN(c1ccccc1OC)S(=O)(=O)c1ccccc1 -0.319%
CCOc1ccccc1-c1nc(CN2CCC(C(=O)N3CCOCC3)CC2)c(C)o1 -1.66%
Cc1noc(C)c1COc1ccccc1C(=O)N(C)CC(=O)Nc1cccc(F)c1 6.3%
CCOC(=O)C(=O)Nc1nc(-c2ccccc2)c(CC)s1 8.31%
Cc1c(C)c2c(OCC(=O)NCCCO)cc3c(c2oc1=O)CCC(C)(C)O3 -0.698%
CN(CC(=O)NCC(c1ccccc1)N1CCCC1)S(=O)(=O)c1ccc(Cl)cc1 (configuration not stated) 11.7%
COc1ccc(OCCCC(=O)Nc2cccc(S(=O)(=O)N3CCCCCC3)c2)cc1 -0.774%
Cc1cc(S(=O)(=O)NC2CCCCC2)ccc1OCC(=O)NCc1cccnc1 -3.46%
COc1ccc(-c2nn(-c3ccccc3)cc2/C=C\C(=O)Nc2ccc(C(=O)O)cc2)cc1 0.137%
O=C(Nc1cccc(C(=O)NC2CC2)c1)c1ccc(F)c(S(=O)(=O)N2CCOCC2)c1 -7.88%
COc1ccc(NC(=O)N2CCC(Cc3ccccc3)CC2)cc1 3.66%
COCCNc1nc(N)c([N+](=O)[O-])c(N2CCCCCC2)n1 -9.71%
O=C(NNC(=S)Nc1ccc(Br)cc1Cl)c1ccco1 0.194%
Nn1c(SCC(=O)Nc2nccs2)nnc1-c1ccco1 3.93%
N#Cc1ccc(CN2CCN(CC(=O)Nc3ccccc3C(=O)NC3CC3)CC2)cc1 4.29%
CCC(C)CCN1CCN=C1N(C)C (configuration not stated) -4.14%
Cc1cccc(C(=O)NCC(=O)OCC(=O)N(C)CC(=O)Nc2ccccc2Cl)c1 -38.4%
CN(C)C1=NC[C@H](Cc2ccccc2)N1CCc1ccc(F)cc1 -4.3%
O=C(CCc1ccccc1)NNC(=O)c1ccc(Br)cc1 -5.25%
OCCNCc1cccc(OCc2ccccc2Cl)c1 1.43%
CCN(C(=O)COC(=O)C1CCN(S(=O)(=O)c2ccc(C)c(C)c2)CC1)C1CCS(=O)(=O)C1 (configuration not stated) 10.6%
CN(Cc1ccccc1F)C(=O)C(Cc1ccccc1)NC(=O)c1ccccc1 (configuration not stated) -5.32%
COC(=O)[C@]1(S(=O)(=O)c2ccccc2)C[C@@H]2ON=C(c3ccc(OC)cc3)[C@@H]2C1 -8.41%
COC(=O)Cn1c(O)c(N=NC(=O)OC)c2ccccc21 11.2%
CC(C)COc1ccc(C(=O)OCC(=O)NCCC2=CCCCC2)cc1 5.26%
COc1ccc(S(=O)(=O)N2CCCC2CNC(=O)C(=O)NC2CC2)cc1 (configuration not stated) 2.63%
C[C@H](NC(=O)c1ccccc1Cl)C(=O)OCC(=O)N1CCN(c2ccccc2)CC1 8.27%
CC(=O)NCC(O)c1ccc([N+](=O)[O-])cc1 (configuration not stated) 12.7%
COc1ccccc1N1CC(C(=O)NCCN2C(=O)S/C(=C\c3cccnc3)C2=O)CC1=O (configuration not stated) 4.67%
Cc1c(C(=O)OCC(=O)N2CCCC2=O)oc2ccccc12 10.7%
CCOC(=O)c1c(C)[nH]c2c1-c1ccccc1C(=O)C2=O -2.67%
CCc1ccccc1OCC(=O)Nc1ccc(C)c(S(=O)(=O)N2CCCCCC2)c1 -4.67%
O=C(Nc1ccccc1C(=O)Nc1ccncc1)c1ccc([N+](=O)[O-])cc1 -16%
Cn1nnnc1SCC(=O)Nc1nc2ccccc2s1 5.01%
Cn1c(CC(=O)NNC(=O)c2ccccc2F)nc2ccccc21 -9.97%
OC(COCC1COc2ccccc2O1)CN1CCN(c2ccc(F)cc2)CC1 (configuration not stated) 2.02%
CCc1noc(C)c1C(=O)Oc1ccc(N(C)S(=O)(=O)c2ccc(C)c(C)c2)cc1 -5.58%
Cc1cccc(NS(=O)(=O)c2cccc(C(=O)NNC(=O)c3ccccc3O)c2)c1 -12.1%
CCN(c1ccccc1)S(=O)(=O)c1ccc(OCC(=O)N2CCCC2)cc1 -6.24%
COc1ccc(S(=O)(=O)NCC(c2ccc(C)cc2)N2CCN(C)CC2)cc1OC (configuration not stated) -15.8%
COc1ccc(N2CC(NS(=O)(=O)c3ccc4ccccc4c3)CC2=O)cc1 (configuration not stated) 17.1%
O=C(NNC(=S)NC1CCCCC1)c1ccccc1Cl -5.96%
CN(C)C(CNC(=O)c1cccc(S(=O)(=O)Nc2ccc(Br)cc2)c1)c1ccco1 (configuration not stated) 22.1%
O=C(C1CCC1)N1CCN(S(=O)(=O)c2ccc([N+](=O)[O-])cc2)CC1 -8.41%
